Test results reported in PubChem BioAssay (NCI).
Compounds without any hit were thinned out: in the full panel of roughly 79,000, 15% have a hit. Active and inactive are the calls of the source. Rule as the data show it: active = growth inhibition above about 70%; inactive = the rest.

How the values were obtained:
[1] = NCI Yeast Anticancer Drug Screen. Data for the wt1 strain (AID 149);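 also: 0% = growth of vehicle-treated wt1 cultures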; conditions: S. cerevisiae wt1 strain (SPY 50644) growth inhibition, hits give high values
In short: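 The wt1 strain was treated with compounds, and growth was compared with vehicle-treated cultures to give inhibition.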

[2] = NCI Yeast Anticancer Drug Screen. Data for the rad50EPP+ strain (AID 151);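 also: 0% = growth of vehicle-treated control cultures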; conditions: S. cerevisiae rad50 mutant strain, hits give high values
In short: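 Compounds were applied to the rad50EPP+ yeast strain, which bears a defined DNA repair alteration, and growth inhibition was determined relative to vehicle-treated cultures.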

[3] = NCI Yeast Anticancer Drug Screen. Data for the mgt1 strain (AID 153); conditions: S. cerevisiae mgt1 mutant growth inhibition, hits give high values
In short: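 Strain: mgt1 yeast, one of a set carrying defined DNA damage repair or cell cycle control alterations. Compound-treated growth compared with vehicle.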

[4] = NCI Yeast Anticancer Drug Screen. Data for the rad50 strain (AID 155);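 also: 0% = growth of vehicle-only cultures of the same strain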; conditions: S. cerevisiae rad50 strain growth inhibition, hits give high values
In short: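 Cells are treated with compound, grown, and their growth is then scored against vehicle-only cultures of the same repair-deficient yeast strain.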

[5] = NCI Yeast Anticancer Drug Screen. Data for the mec2-1 strain (AID 157); conditions: S. cerevisiae mec2-1 strain, hits give high values
In short: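 Strain: mec2-1 (DNA repair/cell cycle alteration). Compound exposure, then growth measured; inhibition expressed relative to vehicle.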

[6] = NCI Yeast Anticancer Drug Screen. Data for the sgs1 mgt1 strain (AID 161);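 also: 0% = growth of cultures given vehicle only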; conditions: S. cerevisiae sgs1 mgt1 strain, hits give high values
In short: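 Test agents were incubated with a DNA-repair-mutant yeast strain. Growth was then read and compared against vehicle-treated controls.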

[7] = NCI Yeast Anticancer Drug Screen. Data for the CLN2oe strain (AID 163);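 also: 0% = growth of vehicle-only control cultures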; conditions: S. cerevisiae CLN2oe strain, hits give high values
In short: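 Growth of a genetically modified yeast strain is measured after compound exposure and compared with cultures given vehicle alone.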

[8] = NCI Yeast Anticancer Drug Screen. Data for the cln2 rad14 strain (AID 165);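 also: 0% = growth equal to vehicle treated cultures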; conditions: S. cerevisiae cln2 rad14 strain, hits give high values
In short: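 Compounds are applied to the cln2 rad14 yeast strain, and growth is then compared with that of vehicle-treated cultures to give inhibition.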

[9] = NCI Yeast Anticancer Drug Screen. Data for the bub3 strain (AID 167); conditions: S. cerevisiae bub3 mutant strain, hits give high values
In short: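 Part of a panel of yeast mutants defective in DNA damage repair or cell cycle regulation. Each strain is grown with compound, and inhibition is calculated relative to solvent-treated cultures.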

[10] = NCI Yeast Anticancer Drug Screen. Data for the wt2 strain (AID 169);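 also: 0% = growth of vehicle-treated yeast cultures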; conditions: S. cerevisiae wt2 strain growth inhibition, hits give high values
In short: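 This strain belongs to a panel of yeast strains with defined genetic alterations in DNA damage repair or cell cycle control. Compounds are applied, and growth inhibition is measured against vehicle-treated cultures.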

[11] = NCI Yeast Anticancer Drug Screen. Data for the mlh1 strain (AID 171);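 also: 0% = growth of vehicle-treated control cultures of the same strain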; conditions: S. cerevisiae mlh1 strain growth inhibition, hits give high values
In short: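 Growth of the mutant yeast strain after compound exposure, expressed as inhibition relative to vehicle-only controls.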

[12] = NCI Yeast Anticancer Drug Screen. Data for the sgs1 strain (AID 173);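 also: 0% = growth of vehicle-only control cultures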; conditions: S. cerevisiae sgs1 mutant, hits give high values
In short: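 Growth of a yeast strain bearing a defined genetic alteration is measured after compound treatment. Inhibition is expressed relative to vehicle-only controls.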

[13] = NCI Yeast Anticancer Drug Screen. Data for the mlh1 rad18 strain (AID 175); conditions: S. cerevisiae mlh1 rad18 strain growth inhibition, hits give high values
In short: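 Read-out is yeast growth inhibition, calculated against vehicle-only controls. The compound was applied to a strain engineered with DNA damage repair alterations.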

[14] = NCI Yeast Anticancer Drug Screen. Data for the rad18 strain (AID 177); conditions: S. cerevisiae rad18 mutant growth inhibition, hits give high values
In short: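 Growth of the mutant yeast strain after compound exposure, normalised to vehicle-only cultures.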

[15] = at 5.0 µM (retest, dose inferred, filed as 0.5)
[16] = at 50.0 µM (retest, dose inferred, filed as 5.0)

Measured: growth inhibition

O=C1c2ccccc2C(=O)N1CCCC(=O)n1cc(F)c(=O)[nH]c1=O
inactive: [1]; at 1.2 µM -51% | [1]; at 3.7 µM -43% | [1]; at 11.0 µM -26% | [1]; at 33.0 µM -21% | [1]; at 100.0 µM 34% | [2]; at 1.2 µM -25% | [2]; at 3.7 µM -16% | [2]; at 11.0 µM 27% | [2]; at 33.0 µM 69% | [3]; at 1.2 µM 5% | [3]; at 3.7 µM 23% | [3]; at 11.0 µM 47% | [4]; at 1.2 µM -3% | [4]; at 3.7 µM 2% | [4]; [15] 27% | [4]; at 11.0 µM 18% | [4]; at 33.0 µM 51% | [4]; [16] 66% | [5]; at 1.2 µM -24% | [5]; at 3.7 µM -19% | [5]; [15] 20% | [5]; at 11.0 µM 18% | [6]; [15] 24% | [6]; [16] 64% | [7]; at 1.2 µM 2% | [7]; at 3.7 µM 19% | [7]; at 11.0 µM -19% | [7]; at 33.0 µM 10% | [7]; at 100.0 µM 38% | [8]; [15] 30% | [8]; [16] 61% | [8]; at 50.0 µM 27.1% | [9]; at 1.2 µM 9% | [9]; at 3.7 µM 17% | [9]; [15] 11% | [9]; at 11.0 µM 10% | [9]; at 33.0 µM 45% | [9]; [16] 19% | [9]; at 50.0 µM 46.5% | [9]; at 100.0 µM 60% | [10]; at 1.2 µM -19% | [10]; at 3.7 µM -12% | [10]; at 11.0 µM 16% | [10]; at 33.0 µM 56% | [11]; at 1.2 µM -20% | [11]; at 3.7 µM -18% | [11]; at 11.0 µM 17% | [11]; at 33.0 µM 59% | [12]; at 1.2 µM -14% | [12]; at 3.7 µM 7% | [12]; at 11.0 µM 41% | [13]; [15] 39% | [13]; [16] 68% | [13]; at 50.0 µM 60.2% | [14]; at 1.2 µM 11% | [14]; at 3.7 µM 5% | [14]; at 11.0 µM 14% | [14]; at 33.0 µM 42% | [14]; at 100.0 µM 68%
active: [2]; at 100.0 µM 88% | [3]; at 33.0 µM 74% | [3]; at 100.0 µM 91% | [4]; at 50.0 µM 71.3% | [4]; at 100.0 µM 79% | [5]; at 33.0 µM 73% | [5]; [16] 88% | [5]; at 50.0 µM 83.2% | [5]; at 100.0 µM 93% | [6]; at 50.0 µM 85.2% | [10]; at 100.0 µM 82% | [11]; at 100.0 µM 78% | [12]; at 33.0 µM 72% | [12]; at 100.0 µM 88%
